Sampled rows, rich in hits. Any-hit rate of the full collection: about 2.4%.
FAK inh: FAK (human) kinase inhibition | AID 727 | Q05397 | actives 0.84% (n = 97,000) | biochemical FAK kinase activity assay | inhibition, %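 (tested at 7 µM)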
NFkB transloc pot: enhances IL-1B driven NFkB nuclear translocation; HUVEC IL-1B NFkB p65 nuclear translocation imaging; activation, % at 2 µM; actives 0.3% (n = 94,000);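 active = activation above 40%, about the mean plus 3 SD, also judged a hit on visual image review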;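 note: percent activation is computed from the nuclear over cytoplasmic p65 intensity ratio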
Pyk2 oligo antag: antagonists of human Pyk2 oligomerization | Q293 cells, Pyk2 FERM NanoBiT luminescence; active compounds read low | z-score (the deposit names both 25 µM and 10 µM) | Q14289 | actives 0.83% (n = 99,000);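 active = Z-score of -3 or lower, scaled per plate to the spread of control and sample wells; inactive = z-score above -3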;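 note: negative z-score means lost luminescence so less FERM oligomerization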
JNK3 blocker: blocks human JNK3 kinase activity; P53779; AID 746; actives 0.61% (n = 60,000); purified JNK3 kinase activity, HTS; inhibition, % at 8 µM; in the data active = inhibition above about 17%
Target sequence (P53779 whole entry, looked up): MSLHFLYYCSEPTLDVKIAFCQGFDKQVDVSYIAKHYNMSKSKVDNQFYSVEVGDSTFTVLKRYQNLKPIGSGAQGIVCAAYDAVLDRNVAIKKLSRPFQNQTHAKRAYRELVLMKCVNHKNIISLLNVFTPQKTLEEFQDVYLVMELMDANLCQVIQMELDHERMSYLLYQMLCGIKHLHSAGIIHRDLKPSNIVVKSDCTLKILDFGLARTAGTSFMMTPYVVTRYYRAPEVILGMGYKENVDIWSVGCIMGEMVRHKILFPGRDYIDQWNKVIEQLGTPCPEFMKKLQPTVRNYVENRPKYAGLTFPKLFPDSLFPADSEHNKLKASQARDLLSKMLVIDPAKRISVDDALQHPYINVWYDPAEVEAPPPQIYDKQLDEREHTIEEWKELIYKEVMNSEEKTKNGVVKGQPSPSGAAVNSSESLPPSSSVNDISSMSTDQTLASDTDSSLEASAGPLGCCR
HUVEC tox IL1B: HUVEC cytotoxicity counter-screen, IL-1B stimulated | cell count reduction, % at 2 µM | AID 845 | actives 0.41% (n = 94,000) | HUVEC cell count loss, Hoechst imaging;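 active = cell count reduction more than 3 SD above the screen-wide mean, cut at about 70% in these data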
NFkB transloc inh: blocks IL-1B driven NFkB nuclear translocation in HUVEC cells; HUVEC IL-1B NFkB p65 nuclear translocation imaging; inhibition, % at 2 µM; actives 0.43% (n = 94,000); AID 796;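 active = inhibition above about 30% together with a positive call from visual inspection of the well image, limit read from the data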;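 note: nuclear over cytoplasmic p65 intensity ratio measured by imaging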
FAK inh conf: confirmation of human focal adhesion kinase (FAK) inhibitors | shares compounds with FAK inh | FAK kinase biochemical inhibition assay | inhibition, % at 7 µM | actives 28% (n = 750) | AID 794
Hits are given with their value; . = inactive; ? = inconclusive; / = no result given. Cut-off read from the data, not from the text of the source, unless noted: active = inhibition above about 19%; inactive = the rest.

SMILES | FAK inh | NFkB transloc pot | Pyk2 oligo antag | JNK3 blocker | HUVEC tox IL1B | NFkB transloc inh | FAK inh conf
Nc1ccc(N2CCCCCC2)cc1 | 28 | / | / | . | / | / | .
CN1c2ccccc2C(C)(C)C12C=Nc1c(ccc3ccccc13)O2 (centres undefined) | 32 | . | . | / | . | . | .
Cc1cccc(NC(=O)C2CCCN(S(=O)(=O)c3cccc4nsnc34)C2)c1 (centres undefined) | 94 | . | . | / | . | . | .
CC(=O)Oc1cc2c(cc1Cl)C1(CC(c3ccccc3Cl)O2)CC(C)(C)NC(=S)N1 (centres undefined) | . | . | . | / | . | . | /
Cc1nnc(NC(=O)CSc2ncnc3c2cnn3-c2ccccc2C)s1 | 30 | . | . | / | . | . | .
Cc1ccc(S(=O)(=O)NNC(=O)c2cc3cc4ccccc4nc3s2)cc1 | . | . | . | / | . | . | /
CCCCn1c(-c2cc(Cl)ccc2OC)n[nH]c1=S | . | . | . | . | . | . | /
COc1ccc(-n2nc(C(=O)NCC(=O)NCC3CCCO3)c3ccccc3c2=O)cc1Cl (centres undefined) | . | . | . | / | . | . | /
Cc1nn(-c2ccccc2)c(Cl)c1/C=N/Nc1ccc(S(=O)(=O)Nc2ccccc2C(=O)O)cc1[N+](=O)[O-] | 19 | . | . | / | . | . | .
COc1ccc(S(=O)(=O)NCC(=O)N(CC(=O)NCC2CCCO2)c2cc(C)ccc2C)cc1 (centres undefined) | . | . | . | / | . | . | /
COc1ccc(C(=O)Nc2oc(-c3ccccc3)c(-c3ccccc3)c2C#N)cc1OC | . | / | . | . | / | / | /
CCCSc1nc2c(cnn2-c2ccc(C)cc2)c(=O)[nH]1 | 23 | . | / | . | . | . | .
O=C(c1ccco1)N(CCC(c1ccccc1)c1ccco1)Cc1ccco1 (centres undefined) | 20 | . | . | / | . | . | .
Cc1cccc(NC(=S)NC2CC3CCCC(C2)N3CC(C)C)c1 (centres undefined) | . | . | . | / | . | . | /
Cc1ccc(C2NC(=O)NC3=C2CCc2ccccc23)cc1 (centres undefined) | 19 | . | . | . | . | . | .
Cn1c(SCc2ccon2)nc2ccccc2c1=O | 23 | . | . | . | . | . | .
CN(C)c1ccc(-n2cc3c(=O)n(C)c(=O)n(C)c3c2)cc1 | 27 | . | . | . | . | . | .
COC(=O)c1cc(=O)nc2sc(-c3ccccc3)nn12 | . | . | . | / | . | . | /
CC1CN(C(=O)c2cc3c(=O)n4ccccc4nc3s2)CC(C)O1 (centres undefined) | / | / | . | . | / | / | /
COc1ccc(N2C(=NC(C)=O)SC3CS(=O)(=O)CC32)cc1OC (centres undefined) | . | . | . | . | . | . | /
COc1ccc(NC(=O)CCCCn2c(=O)[nH]c3ccccc3c2=O)cc1 | . | . | . | 21 | . | . | /
CCc1noc(C)c1C(=O)Nc1sc(C(=O)N(C)C)c(C)c1C(=O)OC | . | . | . | . | . | . | /
COc1ccc(NS(=O)(=O)c2ccc(OC)c(OC)c2)cc1OC | / | / | . | . | / | / | /
O=C(C1COc2ccccc2O1)N1CCc2ccccc21 (centres undefined) | 24 | . | . | . | . | . | .
COCCN(C(=O)COc1ccc(Cl)cc1)c1nnc(-c2cccnc2)s1 | . | . | . | / | . | . | /
SMILES | FAK inh | NFkB transloc pot | Pyk2 oligo antag | JNK3 blocker | HUVEC tox IL1B | NFkB transloc inh | FAK inh conf
Fc1ccc2nc3n(c2c1F)CCCCCC3 | . | . | . | . | . | . | /
Cc1cc(C)n2nc(C(=O)Nc3ccc4c(c3)OCO4)nc2n1 | 93 | . | . | . | . | . | .
CN(Cc1ccccc1)c1ncnc2ccc(Br)cc12 | 39 | . | . | . | . | . | .
COC(=O)Cc1ccc2c3ccccc3n(C)c2c1 | 41 | . | . | / | . | . | 32
Oc1ccc(NCc2ccccc2OCc2ccccc2F)cc1 | 35 | . | . | / | . | . | .
C=CCOc1c(Cl)cc(C2NC(=O)NC(C)=C2C(=O)OC)cc1Cl (centres undefined) | . | . | . | . | . | . | /
Nc1nnc2c(n1)CCCC2 | 21 | . | . | . | . | . | .
CCCCc1ccc(NC(=O)CSCc2cc(=O)[nH][nH]2)cc1 | . | . | . | / | . | . | /
O=Cc1cn(-c2ccccc2)nc1-c1cc2cc(O)ccc2oc1=O | 30 | . | . | / | . | . | .
CCN(CC)CCn1c2ccccc2c2cnc(N)c(C#N)c21 | 40 | . | . | / | . | . | .
COc1ccc(C(=O)Nc2nccs2)cc1OC | / | / | . | . | / | / | /
CCNc1nc(N)c(C(=O)c2ccc(Cl)s2)s1 | 19 | ? | . | . | . | . | .
CN(C/C(O)=C(\C#N)c1ccccc1)C1CCCCC1 | . | 126 | . | . | . | . | /
Cc1ccc(C)c(C(=O)CSc2n[nH]c(-c3ccncc3)n2)c1 | 30 | . | . | . | . | . | .
Cc1cc(S(=O)(=O)N2CCN(c3c(C)cccc3C)CC2)ccc1F | . | . | . | . | . | . | /
CCCCOC(=O)Nc1ccccc1C(N)=O | / | / | . | . | / | / | /
Cc1occc1C(=O)NC1CCCCCC1 | 72 | . | . | . | . | . | .
CC(C)(C)NC(=O)COC(=O)c1cncc(Br)c1 | . | . | . | / | . | . | /
COc1ccc(S(=O)(=O)Nc2ccc(C(F)(F)F)cc2)cc1OC | . | . | -3.4 | . | . | . | /
CCOC(=O)C1C(=O)CC(C)(O)C(C(=O)OCC)C1/C=C/c1ccccc1 (centres undefined) | . | . | . | . | . | . | /
O=Cc1cn(-c2ccccc2)nc1-c1cc2c(ccc3ccccc32)oc1=O | . | . | . | / | . | . | /
Cn1c(C(=O)N2CCN(C(=O)c3ccco3)CC2)cc2c(=O)n(C)c3ccccc3c21 | 19 | . | / | . | . | . | .
NC(=O)c1c(NC(=O)c2ccco2)sc2c1CCC2 | 20 | . | . | / | . | . | .
Cc1ccc(NC(=O)CN2C(=O)S/C(=C\c3cccn3-c3cccc(C(=O)O)c3)C2=O)c(C)c1 | 65 | . | . | / | . | . | .
O=C(NNC(=O)c1cc2cc3ccccc3nc2s1)c1ccc(F)cc1 | 26 | . | . | / | . | . | .
SMILES | FAK inh | NFkB transloc pot | Pyk2 oligo antag | JNK3 blocker | HUVEC tox IL1B | NFkB transloc inh | FAK inh conf
O=C1c2[nH]nc(-c3ccccc3O)c2C(c2ccccc2F)N1Cc1ccco1 (centres undefined) | . | . | -3.4 | . | . | . | /
O=C(Oc1ccc2c(c1)OCO2)c1cc2c(s1)CCC2 | 24 | . | . | . | . | . | .
O=C(Nc1ccc(F)cc1)C1CCC(N2C(=O)c3ccccc3C2=O)CC1 (centres undefined) | . | . | . | / | . | . | /
CCc1ccc(OCC(=O)Nc2ccc(-c3nc4ccccc4o3)c(O)c2)cc1 | 30 | . | . | . | . | . | 21
CC(=O)Cc1ccccc1OCC(=O)O | . | . | . | . | . | . | /
Cc1occc1-c1nnc(SCC(=O)N2CCOCC2)n1CCc1ccccc1 | . | . | . | . | . | . | /

High-throughput results as filed in PubChem.
